# Measured values from the supplement of paper PMC3334620.
# Over roughly 33,000 sequences, “E-score (-0.5 to 0.5)” has its median near -0.043; the highest 2% begin near 0.37. Shown is part of a subset that was picked to be rich in the highest values.
# Target: T1, Upc2 (UniProt Q12151)
# T1 sequence: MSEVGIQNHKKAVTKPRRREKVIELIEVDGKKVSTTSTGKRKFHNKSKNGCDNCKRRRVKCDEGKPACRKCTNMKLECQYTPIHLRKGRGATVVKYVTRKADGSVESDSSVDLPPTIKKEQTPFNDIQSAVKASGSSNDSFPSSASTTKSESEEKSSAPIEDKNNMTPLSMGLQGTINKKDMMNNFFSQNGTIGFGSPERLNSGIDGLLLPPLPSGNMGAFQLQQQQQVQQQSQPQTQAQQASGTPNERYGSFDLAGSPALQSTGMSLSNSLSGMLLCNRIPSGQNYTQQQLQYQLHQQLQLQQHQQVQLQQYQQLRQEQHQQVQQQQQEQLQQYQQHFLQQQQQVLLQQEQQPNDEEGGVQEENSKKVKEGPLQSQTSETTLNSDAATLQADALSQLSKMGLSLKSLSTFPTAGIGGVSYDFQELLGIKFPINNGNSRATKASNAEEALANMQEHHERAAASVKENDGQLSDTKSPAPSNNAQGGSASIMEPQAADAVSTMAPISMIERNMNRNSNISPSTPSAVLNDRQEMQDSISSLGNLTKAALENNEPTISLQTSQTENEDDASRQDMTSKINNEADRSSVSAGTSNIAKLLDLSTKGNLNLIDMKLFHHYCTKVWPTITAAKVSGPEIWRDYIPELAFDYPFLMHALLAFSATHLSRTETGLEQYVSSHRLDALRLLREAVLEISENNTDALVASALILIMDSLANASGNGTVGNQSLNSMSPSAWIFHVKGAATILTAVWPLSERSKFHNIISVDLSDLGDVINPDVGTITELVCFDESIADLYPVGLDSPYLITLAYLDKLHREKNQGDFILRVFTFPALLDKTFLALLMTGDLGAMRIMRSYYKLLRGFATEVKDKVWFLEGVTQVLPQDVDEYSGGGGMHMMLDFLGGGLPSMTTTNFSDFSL
# Assay: PBM E-score (8-mer binding enrichment) (E-score (-0.5 to 0.5)); higher = stronger / more preferred TF binding
# Conditions: protein concentration: 200 nM; construct: GST-full length
# In short: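 GST-tagged yeast TFs (full-length or DNA-binding domain) were made by PURExpress in vitro transcription/translation and applied at about 100-200 nM to universal all-10-mer Agilent arrays. The arrays were made double-stranded by primer extension, on fresh or once-stripped slides. Bound protein was detected with fluorescent anti-GST, and scans were normalised with masliner. Each ungapped eight-base word, pooled with its reverse complement, received an E-score (modified Wilcoxon-Mann-Whitney statistic) from the Universal PBM Analysis Suite.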
row,Sequence,PBM E-score
1,ATGTCGTA,0.45
2,CACTCGAA,0.0152
3,CCGAACGG,0.199
4,AGCTTATA,0.0662
5,TAATTGGA,-0.00998
6,AAGGTAAT,0.0547
7,CCCAGCCC,-0.217
8,ATTAAACC,-0.0396
9,AATCGTTC,0.396
10,GTTAGCGA,0.194
11,GCATACGC,0.296
12,TGATCCAA,-0.132
13,AACGACTG,0.389
14,CTCACGAC,-0.146
15,AGTTACGA,0.383
16,AAAGGATC,-0.127
17,GTCGTAGA,0.386
18,ATTATACC,0.144
19,GCTAACAC,-0.0792
20,CGGGTATC,0.135
21,AAAGAGTT,-0.235
22,CCGAAGGA,-0.0603

row,Sequence,PBM E-score
1,AGGTTCGG,0.022
2,GCTTACAA,-0.0171
3,CCGTCGCG,0.132
4,TCACCTGA,-0.284
5,GGATACTA,-0.183
6,ACCAGGAC,-0.0418
7,AGTTAAGC,0.00193
8,CCGAGAAC,0.117
9,GATCACGA,-0.00109
10,CGTTAAGA,0.341
11,CACGTTCA,0.092
12,CGTCGAAC,0.0511
13,TACAGGAA,0.0741
14,CGCGACCA,0.116
15,CATCAGCC,-0.104
16,CGTAAACG,0.473
17,ACTCTTAG,-0.149
18,AACGATAC,0.413
19,ATTTAACA,0.0412
20,CAACGAAC,0.257
21,CCCATACA,-0.22
22,AGAGTAAT,-6e-05

row,Sequence,PBM E-score
1,CCGATGGA,0.109
2,CCGTACGG,0.374
3,TAAGACAA,0.0602
4,CCTTACGA,0.407
5,CAGAGAGC,-0.203
6,CGTTGCTA,0.0827
7,ACCGGTTA,0.118
8,AATGTACG,0.36
9,AACGAGAA,0.422
10,TAGATTAA,0.104
11,AAGAGACG,0.102
12,ACCGTCGA,-0.191
13,AGTTTAAA,0.11
14,ACCGAATA,0.0988
15,ACGTCGTA,0.458
16,CATCATTA,-0.0416
17,TGCGACCA,0.0986
18,CGACGACG,0.0684
19,CAACGACG,0.296
20,CTTCCACC,-0.173
21,ATACGAGC,0.489
22,CTGTCGAA,-0.181

row,Sequence,PBM E-score
1,ATACGAGA,0.482
2,ATACGATA,0.472
3,ATGGGAGA,-0.251
4,AATACGAT,0.395
5,GAGGTCAA,-0.0747
6,ATCAAAAC,0.0147
7,AGGTATAC,0.339
8,AGTAAACC,-0.0507
9,AAACGAAC,0.471
10,GTAACGAC,0.326
11,CGTACAAC,0.439
12,CACGAGCG,0.17
13,CCGCACTC,0.195
14,AAACGATC,0.447
15,AGACGAGG,0.215
16,CACGACTC,0.0449
17,AAATTTAA,0.184
18,CCAACGAA,0.109
19,CTTAGATC,-0.0871
20,CATTTACC,-0.152
